High-throughput results from PubChem.
DT40 TDP1 no CPT: qHTS for Inhibitors of human tyrosyl-DNA phosphodiesterase 1 (TDP1): qHTS in cells in absence of CPT | DT40 Tdp1-/- hTDP1 cells, no CPT, ATP luminescence, 48 h | Potency, µM (series often up to 46.2 µM), without a hit: top-dose activity change, negative = growth inhibition, most hits filed as inhibitors | actives 15% (n = 420,000) | AID 686978, 2013; note: potency is the fitted concentration of half-maximal effect; nearly all actives have a fitted effect of over 55% in size
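Luminescent ATP content (CellTiter-Glo) served as the growth readout. Knockout chicken DT40 cells expressing human TDP1 were exposed to compounds without camptothecin for a minimum 48 hr at 37 °C.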
ELG1 DNA repair: qHTS screen for small molecules that inhibit ELG1-dependent DNA repair in human embryonic kidney (HEK293T) cells expressing luciferase-tagged ELG1. HEK293T ELG1-luciferase reporter, luminescence, 16 h; DNA damage induced by 5-fluorouridine. Potency, µM (doses to about 46.1 µM), without a hit: top-dose activity change, negative = inhibition, actives largely listed as inhibitors. actives 2.3% (n = 330,000); note: potency is the fitted concentration of half-maximal effect; nearly all actives have a fitted effect of over 55% in size
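Overnight (16 hr) co-exposure of 2,000 cells/well to 5-fluorouridine and compound at 37 °C preceded detection. Luciferase was quantified via ONE-Glo luminescence; loss of signal denotes inhibition.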
HT1080 IDH1KD tx: qHTS for induction of synthetic lethality in tumor cells producing 2HG: qHTS for the HT-1080-IDH1KD cell line; HT-1080 IDH1 knockdown viability, ATP luminescence, 48 h; actives 2% (n = 360,000); Potency, µM (series often up to 46.1 µM), without a hit: at the top dose activity, negative = toxicity, usual class: cytotoxic;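 note: potency is the fitted concentration of half-maximal effect; 0% = DMSO wells and -100% = cell-free medium wells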
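HT-1080-IDH1KD cells (IDH1 knocked down), 750/well in RPMI with 5% FBS, treated with compound 48 h at 37 degrees C. Viability by CellTiter-Glo luminescence, normalised to DMSO and no-cell wells; concentration-response curves classed.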
TDP1 cell CPT: qHTS for Inhibitors of human tyrosyl-DNA phosphodiesterase 1 (TDP1): qHTS in cells in presence of CPT; chicken DT40 Tdp1-/-;hTDP1 cells + 20 nM CPT, ATP luminescence, 48 h; actives 12% (n = 420,000); AID 686979, 2013; Potency, µM (titrated, usually from 46.2 µM), for the others: at the highest dose activity change, negative = growth inhibition, most hits filed as inhibitors; note: potency is the fitted concentration of half-maximal effect; nearly all actives have a fitted effect of over 55% in size
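Chicken DT40 Tdp1-/- cells complemented with human TDP1, 400 cells/well, exposed to compounds plus 20 nM camptothecin for at least 48 h at 37 C; viability read as ATP content by CellTiter-Glo luminescence.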
IL1B secr inh: qHTS for Inhibitors of Inflammasome Signaling: IL-1-beta AlphaLISA Primary Screen. THP-1 LPS/ATP IL-1B secretion, AlphaLISA, 16 h; stronger effect = lower value. activity change, % at 57.5 µM. actives 4.7% (n = 360,000). AID 743279, 2014; in the data active = activity change below about -50%; inconclusive = mostly about -30% to -49%
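THP-1 cells pretreated 1 hr with compounds (up to 57.5 uM final), then stimulated with LPS (250 ng/mL final) plus ATP (1.25 mM final); secreted IL-1B measured by AlphaLISA after 16 hr, decreased signal indicating inhibition.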
HT1080-NT tox: qHTS for induction of synthetic lethality in tumor cells producing 2HG: qHTS for the HT-1080-NT fibrosarcoma cell line; HT-1080-NT fibrosarcoma viability, CellTiter-Glo ATP luminescence, 48 h; Potency, µM (doses to about 46.1 µM), for inactives: top-dose activity, negative = less viability, usual class: cytotoxic; actives 1.6% (n = 360,000); AID 686970, 2013;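 note: NT is the 2HG producing partner of a matched IDH1 knockdown line; potency is the fitted concentration of half-maximal effect; 0% = DMSO-treated cells and -100% = media-only wells without cells; nearly all actives have a fitted effect of over 55% in size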
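HT-1080-NT; 750 cells/well; 5% FBS RPMI; 48 h compound, 37 degrees C; CellTiter-Glo luminescence; curve fitting and curve-class assignment.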
Starred values were filed as active, the others as inactive; u = inconclusive; x = no result given. Hits are enriched below; roughly 19% of the tested compounds scored in any of these assays. Unless noted, calls come from the whole dose curve; as a rule, active = well fitted curve in the direction sought with a large enough effect; inconclusive = small, poorly fitted or top-dose-only effect, or another doubt; inactive = no such curve, though single readings can be large; an effect the other way counts as inactive or inconclusive. Unless noted, % is set by controls: 0 for no effect and ±100 for the full control effect.

SMILES | DT40 TDP1 no CPT | ELG1 DNA repair | HT1080 IDH1KD tx | TDP1 cell CPT | IL1B secr inh | HT1080-NT tox
N#CC1=C(N)Oc2cc(N)ccc2C1c1cc(Br)cs1 (stereo not given) | u | -24% | 2.9µM* | u | -66* | 2.1µM*
O=C(CC(c1ccccc1)C1CCCCC1=O)c1ccccc1 (stereo not given) | 16µM* | x | 13% | 18µM* | 12 | -1%
COc1cc2c(cc1NC(=O)CC1SC(N3CCCC3)=NC1=O)oc1ccccc12 (stereo not given) | 21µM* | u | u | u | -28 | u
CN1C(=O)[C@H]2[C@@H](c3ccc(C(F)(F)F)cc3)N[C@]3(CCCN(Cc4ccc(F)cc4)C3=O)[C@H]2C1=O | 7.3µM* | x | -10% | 9.2µM* | 14 | -18%
CC1CCCCC1NC(=O)NC(=O)CCl (stereo not given) | 5.2µM* | 21µM* | u | 2.9µM* | -96* | -18%
COc1ccc(S(=O)(=O)N(C)c2ccc(C(=O)NCc3ccccn3)cc2)cc1OC | -21% | -3% | -11% | -5% | -4 | -1%
CC(C(=O)NCc1ccccc1)n1c(Cc2cc(F)cc(F)c2)nc2ccccc21 (stereo not given) | u | x | 12% | -109% | 18 | 17%
Cc1nn(C)c2c1c(-c1ccccc1)cc(=O)n2Cc1ccccc1C#N | u | x | x | 23µM* | x | x
COC(=O)c1ccc(CSc2nc3ccccc3c(=O)n2CC(C)C)o1 | u | -21% | -13% | u | 6 | -12%
O=C(c1ccccc1)c1sc(N2CCCCCC2)nc1-c1ccccc1 | 15µM* | u | -20% | u | -17 | -23%
O=C(NC(=S)Nc1ccccc1)c1cc(-c2ccccc2)nc2ccccc12 | u | -16% | -11% | 29µM* | 24 | -6%
O=C(Nc1cnc(N2CCC(N3CCCCC3)CC2)c(C(=O)O)c1)c1ccc(Br)cc1 | -9% | x | x | 1% | x | x
COc1ccc(C(=O)N(Cc2ccccc2)Cc2cc3cc4c(cc3[nH]c2=O)OCCO4)cc1 | 11µM* | 17% | -23% | 11µM* | 13 | u
CC(NC(=O)NC(=O)c1ccc(Cl)cc1)c1ccccc1 (stereo not given) | u | -3% | -1% | u | -9 | -1%
CC(=O)Nc1c(C)ccc2nsnc12 | -4% | u | -1% | 13% | 15 | 1%
Cc1nc2nc(NC(=O)c3ccc(C(C)(C)C)cc3)[nH]n2c(=O)c1C | 0% | x | x | 16% | x | x
COc1cccc(NS(=O)(=O)c2ccc3c(c2)CCCN3C(=O)C2CCC2)c1 | u | x | x | 23µM* | x | x
O=C(NC(=O)N1CCN(c2ccc([N+](=O)[O-])cn2)CC1)c1c(Cl)cccc1Cl | u | 24% | 5% | 9.2µM* | x | 1%
Cn1c(=O)[nH]c(=O)c2c1nc(N1CCCCC1)n2CCSc1nc2ccccc2o1 | -15% | 11% | 10% | -13% | 2 | -2%
CCOc1ccc(N2C(N)=NC(N)=NC2(C)C)cc1 | 6.5µM* | -27% | 10µM* | u | 13 | u
CN(C(=O)C1CCCCN1S(=O)(=O)c1ccccc1)c1ccccc1 (stereo not given) | u | -13% | 6% | u | 12 | -2%
